Source: PubChem (National Center for Advancing Translational Sciences (NCATS))
Sampled rows, rich in hits. Any-hit rate of the full collection: about 12%.
G9a block: blocks human histone lysine methyltransferase G9a; G9a H3K9 monomethylation, AlphaScreen, 2 h; Potency, µM (top dose mostly 102 µM), for the others: top-dose activity, negative = inhibition, hits mostly inhibitors; 8.8% of 350,000 active; AID 504332; note: % is set by controls: 0 for no effect and ±100 for the full control effect; nearly all actives have a fitted effect of over 75% in size
Target sequence (Q96KQ7 913-1193 limits assumed): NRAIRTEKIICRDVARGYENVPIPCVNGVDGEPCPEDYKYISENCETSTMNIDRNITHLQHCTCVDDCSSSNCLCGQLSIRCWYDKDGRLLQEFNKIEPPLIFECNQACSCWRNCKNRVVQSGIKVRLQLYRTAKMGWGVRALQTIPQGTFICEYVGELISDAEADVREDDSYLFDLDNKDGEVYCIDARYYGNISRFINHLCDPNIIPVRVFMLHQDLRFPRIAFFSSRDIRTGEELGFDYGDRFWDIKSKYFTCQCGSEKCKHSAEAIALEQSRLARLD
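Enzyme 20 nM + cpd, 15 min RT; add b-H3K9 pep 500 nM / SAM 20 uM; 2 h RT; anti-H3K9me1 Ab 0.5 ug/mL + SA donor / anti-rabbit acceptor beads 20 ug/mL each, 10 min; AlphaScreen read.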
BAZ2B inh: blocks human BAZ2B. AlphaScreen BAZ2B-H3K14Ac peptide displacement. 4.4% of 360,000 active. Q9UIF8. AID 504333. Potency, µM (doses to about 114 µM), without a hit: top-dose activity change, negative = inhibition, hits mostly inhibitors; note: % is set by controls: 0 for no effect and ±100 for the full control effect; nearly all actives have a fitted effect of over 60% in size
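AlphaScreen displacement of biotin-H3(5-23)K14Ac peptide (50 nM final) from BAZ2B (50 nM final) in PBS pH 7.4, 0.01% Tween-20; complex preformed 30 min RT, then compounds (top 110 uM) 30 min RT, beads 20 min dark.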
Sfp inh: inhibitors of Bacillus subtilis Sfp phosphopantetheinyl transferase | 3.5% of 310,000 active | Potency, µM, for the others: largest response in the series, negative = inhibition, actives largely listed as inhibitors | Biochemical Sfp PPTase activity, qHTS | Q9F4F7;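 note: the enzyme is Sfp with the accession as filed and its product quenches rhodamine fluorescence; 0% = enzyme reaction without inhibitor and -100% = no enzyme wells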
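Fluorescence-quenching assay with 15 nM Sfp, 5 uM rhodamine-CoA and 12.5 uM BHQ-2-labelled ybbR peptide in pH 7.6 Hepes/MgCl2 buffer. Enzyme was pre-incubated with compound for 15 min at room temperature. Rate was taken from the 30-min fluorescence change (525/598 nm).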
L3MBTL1 block: inhibitors of human L3MBTL1; Potency, µM (series often up to 57.1 µM), without a hit: top-dose activity, negative = inhibition, most hits filed as inhibitors; AlphaScreen L3MBTL1–H3K9me1 peptide binding; 0.66% of 230,000 active; Q9Y468; AID 485360; note: % is set by controls: 0 for no effect and ±100 for the full control effect; nearly all actives have a fitted effect of over 60% in size
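AlphaScreen proximity signal between nickel-chelate acceptor and streptavidin donor beads (final 10 ug/mL) reports binding of 50 nM L3MBTL1 to 75 nM biotin-H3 K9me1 peptide; complex incubated with compounds 30 min at room temperature; cefsulodin titration as control.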
JMJD2A Tudor inh: inhibitors of human JMJD2A Tudor domain; O75164; AlphaScreen JMJD2A-Tudor / H3K4me3 peptide binding; Potency, µM (doses to about 114 µM), without a hit: at the highest dose activity change, negative = inhibition, hits mostly inhibitors; 4.4% of 390,000 active; AID 504339; note: % is set by controls: 0 for no effect and ±100 for the full control effect; nearly all actives have a fitted effect of over 50% in size
HP1b chromo inh: inhibitors of HP1-beta chromodomain binding to methylated histone tails; P83916; AlphaScreen HP1-beta / biotin-H3K9me3 peptide binding; Potency, µM (titrated, usually from 114 µM), for inactives: top-dose activity change, negative = inhibition, most hits filed as inhibitors; 0.56% of 390,000 active; AID 540317; note: nearly all actives have a fitted effect of over 70% in size
Target sequence (P83916 whole entry, looked up): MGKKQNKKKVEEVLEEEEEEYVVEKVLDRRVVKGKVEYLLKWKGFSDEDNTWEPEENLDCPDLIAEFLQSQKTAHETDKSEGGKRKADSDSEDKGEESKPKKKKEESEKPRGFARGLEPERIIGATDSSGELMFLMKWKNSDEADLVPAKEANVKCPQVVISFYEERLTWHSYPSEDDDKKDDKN
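AlphaScreen: HP1-beta (50 nM) preformed 30 min with biotin-H3(1-18)K9me3 peptide (50 nM) in PBS pH 7.4, 0.01% Tween-20. Compound added for 30 min at RT, then streptavidin donor/nickel chelate acceptor beads (10 ug/mL) for 30 min.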
Active calls of the source: *; ! = repeats disagree; [ ] = another dose, or the depositor's remark. Calls come from the whole dose curve; as a rule, active = well fitted curve in the direction sought with a large enough effect; inconclusive = small, poorly fitted or top-dose-only effect, or another doubt; inactive = no such curve, though single readings can be large; an effect the other way counts as inactive or inconclusive. Potency is the fitted concentration of half-maximal effect.

For O=C1C2CCCN2C(c2cccnc2)N1c1ccc(Cl)cc1 (stereo not drawn) the results were G9a block -25%, BAZ2B inh 8%, Sfp inh 12%, L3MBTL1 block 8%, JMJD2A Tudor inh -14% and HP1b chromo inh 41%.
Cc1cc(C)cc(N2C(=O)NC(=O)/C(=C\C=C\c3ccco3)C2=O)c1 was read as G9a block 11µM*, BAZ2B inh inconclusive, Sfp inh 45µM*, L3MBTL1 block inconclusive, JMJD2A Tudor inh inconclusive and HP1b chromo inh inconclusive.
For Nc1ccc(N)cc1 the results were G9a block 13µM* and Sfp inh -27%.
For C=C(C)[C@H]1Cc2c(ccc3c2O[C@@H]2COc4cc(OC)c(OC)cc4[C@@H]2C3=O)O1 the results were G9a block 10%[12.7 µM] and Sfp inh -10%.
For COc1cccc(NC(=O)Cn2c(-c3nonc3N)nc3ccccc32)c1 the results were G9a block -1%[59 µM], BAZ2B inh 1%, JMJD2A Tudor inh -6% and HP1b chromo inh 42%.
Cc1cccc(N2CCN(Cc3ccc4c(c3)OCO4)CC2)c1C was read as G9a block 7.9µM*, BAZ2B inh 50µM*, Sfp inh -26%, L3MBTL1 block -6%, JMJD2A Tudor inh 28µM* and HP1b chromo inh inconclusive.
`CC(C)(O)C1C2OC(=O)C1[C@]1(O)C[C@H]3O[C@]34C(=O)O[C@H]2[C@]14C` (stereo partly drawn) (tested in a mixture with another compound) gave G9a block 22%[12.7 µM] and Sfp inh 8%.
Screening O=C(COc1ccc(Br)cc1)N1CCN(C2CCCC2)CC1 returned G9a block 3%[59 µM], BAZ2B inh 2%, Sfp inh -3%, JMJD2A Tudor inh -8% and HP1b chromo inh 29%.
CCc1ccc(CN2CCN(Cc3ccc(SC)cc3)CC2)cc1 was read as G9a block 3.5µM*, BAZ2B inh 40µM*, Sfp inh inconclusive, JMJD2A Tudor inh inconclusive and HP1b chromo inh inconclusive.
`COC(=O)/C=C/C(=O)N[C@@H]1CC[C@@]2(O)[C@H]3Cc4ccc(O)c5c4[C@@]2(CCN3CC2CC2)[C@H]1O5` gave G9a block 31%[59 µM] and Sfp inh -3%.
CC12CN3CC(C)(CN(C1)P3(=O)Oc1ccccc1)C2=O (stereo not drawn) was read as G9a block 40µM*, BAZ2B inh -6%, Sfp inh -1%, L3MBTL1 block -5%, JMJD2A Tudor inh -33% and HP1b chromo inh 2%.
For COC(=O)C1(C)C=C2C(=C(C)C(=O)C2C)CN1 (stereo not drawn) the results were Sfp inh 7%.
CCOc1ccccc1CN1C2CCC1CC(c1ccc(C)cc1)C2 (stereo not drawn) was read as G9a block 31%, BAZ2B inh -6%, Sfp inh 7%, L3MBTL1 block 1%, JMJD2A Tudor inh -3% and HP1b chromo inh 70%.
Screening Cc1cccc(-c2nc(CN3C(=O)CN=C(c4ccccc4)c4ccccc43)c(C)o2)c1 returned G9a block inconclusive, BAZ2B inh 22µM*, JMJD2A Tudor inh inconclusive and HP1b chromo inh -21%.
For Cc1ccccc1-n1nc(C)c2c1NC(=O)CSC2c1ccc(N(C)C)cc1 (stereo not drawn) the results were G9a block -34%[59 µM], BAZ2B inh 1%, JMJD2A Tudor inh -1% and HP1b chromo inh 36%.
Screening Oc1cc2c(cc1CN1CCN(c3ccccc3F)CC1)OCO2 returned G9a block 8.9µM*, BAZ2B inh inconclusive, Sfp inh 5%, JMJD2A Tudor inh 40µM* and HP1b chromo inh 71µM*.
